# Screening data: PubChem BioAssay, Sanford-Burnham Center for Chemical Genomics
# Artemis endo inh: Artemis endonuclease inhibitors, primary screen, biochemical, fluorescence intensity, FAM/BHQ-1 hairpin substrate. Protein artemis (Homo sapiens), Q96SD1. recombinant Artemis, quenched FAM hairpin cleavage fluorescence. inhibition, % at 10 µM. 30,000 compounds, 0.78% hits. AID 686954, 2013;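 active = at 10 µM dose, at least 30% inhibition, measured as corrected fluorescence normalized to stimulator and neutral control wells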
# Target sequence (Q96SD1 whole entry, looked up): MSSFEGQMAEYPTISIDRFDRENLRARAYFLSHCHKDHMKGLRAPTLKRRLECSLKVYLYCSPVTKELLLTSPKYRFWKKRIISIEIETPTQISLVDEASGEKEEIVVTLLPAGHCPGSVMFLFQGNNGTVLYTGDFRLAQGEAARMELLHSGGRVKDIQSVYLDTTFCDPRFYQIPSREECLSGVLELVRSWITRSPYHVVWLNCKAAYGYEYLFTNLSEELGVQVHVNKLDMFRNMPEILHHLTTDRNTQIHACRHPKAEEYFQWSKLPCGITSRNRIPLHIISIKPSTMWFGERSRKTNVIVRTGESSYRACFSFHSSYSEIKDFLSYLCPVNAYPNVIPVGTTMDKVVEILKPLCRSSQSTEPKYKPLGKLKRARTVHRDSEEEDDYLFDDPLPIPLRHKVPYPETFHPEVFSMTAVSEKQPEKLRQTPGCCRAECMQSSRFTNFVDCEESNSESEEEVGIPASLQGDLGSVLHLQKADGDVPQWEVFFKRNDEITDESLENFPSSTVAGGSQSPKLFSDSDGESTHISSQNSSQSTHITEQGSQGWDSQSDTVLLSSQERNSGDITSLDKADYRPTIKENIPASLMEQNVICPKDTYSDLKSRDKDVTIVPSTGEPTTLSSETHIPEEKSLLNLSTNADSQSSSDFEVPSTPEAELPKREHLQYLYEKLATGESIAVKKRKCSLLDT
# The depositor's hits bear a star. This excerpt belongs to a sample that is enriched for hits.
SMILES,Artemis endo inh
CCCCOc1cccc(C(=O)Nc2ccc(N3CCN(CC)CC3)cc2)c1,4.5
O=c1c2ccccc2nc(N/N=C/c2c(O)ccc3ccccc23)n1O,61.0*
Cc1ccc(NC(=O)CC2SC(=O)N(c3ccccc3)C2=O)cc1 (centres undefined),-4.3
CCCSc1nc(N)nc(-c2cccs2)c1C#N,5.7
O=C(Oc1cccc(Nc2ncnc3ccccc23)c1)c1ccccc1Cl,15.2
O=C(NCCCNC(=O)c1ccco1)c1ccco1,7.2
CC(=O)c1sc2nc(-c3cccs3)cc(C(F)(F)F)c2c1N,-5.8
CN1/C(=N\O)c2cccc3cccc1c23,37.9*
CC(=O)N(c1cccc(C)c1)C1SC(=O)N(c2ccccc2)C1=O (centres undefined),36.8*
Cc1cccc(NC(=O)CC2SC(=O)N(c3ccccc3)C2=O)c1 (centres undefined),1.5
O=C(NCCO)c1ccc2nc(-c3ccco3)c(-c3ccco3)nc2c1,37.8*
CCOc1cc(C2C(C(=O)c3ccc(C)o3)=C(O)C(=O)N2CCc2ccccc2)ccc1O (centres undefined),31.8*
COc1cc(C2C(C(C)=O)=C(O)C(=O)N2CCc2ccc(OC)c(OC)c2)ccc1O (centres undefined),0.6
O=C1CC(N(CCc2ccccc2)C(=S)Nc2cc(Cl)ccc2Cl)C(=O)N1c1c(Cl)cccc1Cl (centres undefined),3.5
COC(=O)C(/C=N/OCc1ccc([N+](=O)[O-])cc1)NC(=O)c1cccc(Cl)c1 (centres undefined),8.3
O=c1ccc2cc3c([nH]c4ccc(Br)cc43)oc-2c1O,80.9*
CCOC(=O)c1c(C)sc2c1N(C(C)=O)c1cc(Cl)ccc1S2,4.3
Cc1ccc(-n2nnnc2SCC(=O)N2CC(=O)Nc3ccccc32)cc1,17.0
CC(C)C[C@H](NC(=O)Nc1ccccc1F)C(=O)O,-1.4
CC(=O)NC1=C(C#N)C(c2ccccc2)c2c(ccc3ccccc23)O1 (centres undefined),5.2
CCN1CCN(C(=O)CN2C(=O)c3cccc4cccc2c34)CC1,-10.1
Cc1[nH]c2ccc(Br)cc2c(=O)c1CN1CCOCC1,-4.0
CC(C)NC(=O)c1sc2nc3c(c(-c4cccs4)c2c1N)CN(C)CC3,8.9
Cc1cccc(Oc2sc(C(=O)c3ccccc3)c(N)c2C#N)c1,6.6
CC/C(=N\NC(=O)c1ccc(-c2ccccc2)cc1)C12CC3CC(CC(C3)C1)C2,7.8
SMILES,Artemis endo inh
COc1ccc(-n2c(SCC#N)nc3ccccc3c2=O)cc1,-0.5
C=CCNC(=S)N/N=C/c1ccc(-c2cc(Cl)ccc2Cl)o1,1.0
O=C(Nc1ccccc1C(=O)NC(Cc1ccccc1)C(=O)NC1CCCCCC1)c1ccccc1 (centres undefined),16.4
CCNC(=O)CN1c2cccc3cccc(c23)S1(=O)=O,8.2
O=c1ccn(-c2cccc(C(F)(F)F)c2)nc1-c1ccn(-c2cccc(Cl)c2)n1,4.8
C#CC(CC)(CC)NC(=S)Nc1cccc(C(C)=O)c1,5.1
CCCn1c(=O)n(C)c(=O)c2c(SCC(=O)NCc3ccco3)nc(C3CC3)nc21,4.1
Cc1cc2nnn(-c3nnc(-c4ccccc4)c4ccccc34)c2cc1C,12.6
Cc1cc(NC(=O)CSc2nc3ccccc3c(=O)n2-c2ccccc2)no1,-5.7
O=C(Nc1ccc(N2CCCC2)cc1)C(c1ccccc1)c1ccccc1,51.7*
CC(C)Cn1c(-c2ccc(C#N)cc2)nc2c1c(=O)[nH]c(=O)n2CC(C)C,1.2
CCOC(=O)c1cnc(SC)nc1Sc1ccccc1,16.6
Fc1ccc(Sc2cc(Cl)c(-c3ccccc3)nn2)cc1,17.5
Cn1c(-c2ccc(C=O)s2)nc2c3ccccc3c3ccccc3c21,46.1*
Cc1nc2cccc(C)n2c(=O)c1Cl,3.2
Cc1cccc(NC(=O)c2sc3nc4c(c(-c5cccs5)c3c2N)CN(C)CC4)c1,40.4*
O=c1c2ccccc2nc(N/N=C/c2ccc(O)cc2)n1O,28.7
O=c1c(O)c(-c2ccc3c(c2)OCO3)oc2ccccc12,5.1
CCCc1nc2ccccc2c(=O)n1/N=C/c1ccc(O)cc1O,4.6
COc1ccc(C2C(C(=O)c3ccc(C)o3)=C(O)C(=O)N2c2cc(C)on2)cc1OC (centres undefined),2.5
O=C(c1nn(Cc2ccccc2)c(=O)c2ccccc12)N1CCN(C/C=C/c2ccccc2)CC1,11.9
Cc1cc(NC(=O)COC(=O)CCCOc2ccc(Cl)cc2C)no1,0.3
O=C1CCCN1CC(CN1CCOCC1)Sc1nc2ccccc2c(=O)n1-c1ccccc1 (centres undefined),33.2*
O=C(NCc1ccco1)c1ccc2snnc2c1,-0.3
CCOc1nnnc2c1sc1nc(N3CCOCC3)c3c(c12)CCCC3,10.0
COC(=O)c1ccc(Cl)c(-c2ccc(/C=N/NC(=O)Nc3ccccc3)o2)c1,-1.9
COc1cccc(-c2csc(N3CCN(C(=O)NC45CC6CC(CC(C6)C4)C5)CC3)n2)c1,6.5
Clc1cccc2sc(-c3nnc(-c4ccccc4)o3)c(Cl)c12,-1.7
CC1=NOC(=O)/C1=C\c1ccc(-c2cc(Cl)ccc2Cl)o1,36.5*
